This is an account of results in PubChem BioAssay AID2570 (National Center for Advancing Translational Sciences (NCATS), 2010).

Several values for one entry are separate records, joined by “and”; a condition that tells them apart may be missing. Equal values may be shown once. Results filed as inconclusive are left out. Activity calls are given as the source filed them. Calls come from the whole dose curve; as a rule, active = well fitted curve in the direction sought with a large enough effect; inconclusive = small, poorly fitted or top-dose-only effect, or another doubt; inactive = no such curve, though single readings can be large or run the other way.

The target of the experiment is Vasopressin V1b receptor (Homo sapiens) (UniProt P47901). Nature of the experiment: Counterscreen Concentration-Response Assay for Antagonists of the Neuropeptide S Receptor: Vasopressin Receptor Calcium Signal Transduction. The note with it: CHO-AVPR1B, vasopressin-stimulated calcium fluorescence, FDSS. A digest of the protocol: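 CHO cells stably expressing human AVPR1B, calcium-dye loaded, were given compound, then stimulated with 60 nM vasopressin in HBSS/0.1% BSA. Peak kinetic fluorescence was normalized to DMSO and no-signal controls; AC50 from Hill fits.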
Vasopressin V1b receptor (Homo sapiens), sequence (P47901 whole entry, looked up): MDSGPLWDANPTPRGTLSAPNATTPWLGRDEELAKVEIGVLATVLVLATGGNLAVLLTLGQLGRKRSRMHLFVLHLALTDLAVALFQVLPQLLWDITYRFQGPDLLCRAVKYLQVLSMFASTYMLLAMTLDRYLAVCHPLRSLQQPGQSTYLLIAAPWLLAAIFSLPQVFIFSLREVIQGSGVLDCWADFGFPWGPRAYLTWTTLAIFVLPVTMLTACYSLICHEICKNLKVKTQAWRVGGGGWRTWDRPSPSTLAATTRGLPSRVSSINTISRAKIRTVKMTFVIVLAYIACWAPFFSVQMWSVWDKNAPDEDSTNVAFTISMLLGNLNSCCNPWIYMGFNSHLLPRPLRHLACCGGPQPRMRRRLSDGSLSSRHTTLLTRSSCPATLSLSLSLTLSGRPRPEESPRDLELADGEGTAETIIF
A general note: A counterscreen serves to expose hits that act by an unwanted route or on another target.
For the molecule `CCOC(=O)CC(=O)Nc1ncnc2c1C(c1ccccc1)c1c(ccc3ccccc13)O2` (stereo not given), the max response was -17.5% (inactive).

For `COc1cccc(C2c3c(ncn(-c4ccc5c(c4)OCO5)c3=N)Oc3ccc4ccccc4c32)c1` (stereo not given), the max response is -20.7% (inactive).

Take `COc1cccc(C2c3c(ncn(-c4cccc(C)c4)c3=N)Oc3ccc4ccccc4c32)c1` (stereo not given): the max response was -55.3% (inactive).

Turning to `COc1cccc(C2c3c(ncn(-c4cccc(F)c4)c3=N)Oc3ccc4ccccc4c32)c1` (stereo not given), the max response was -14.9% (inactive).

Take `COc1ccc(C2c3ccc(OCc4ccccc4)cc3Oc3ncn(CCN4CCOCC4)c(=N)c32)cc1OC` (stereo not given): the max response was -15.2% (inactive).

For `COc1cccc(C2c3c(ncn(-c4ccccc4C)c3=N)Oc3ccc4ccccc4c32)c1` (stereo not given), the max response was -2.54% (inactive).

Regarding `COc1cccc(C2c3c(ncn(-c4cccc(Cl)c4)c3=N)Oc3ccc4ccccc4c32)c1` (stereo not given), the max response is -5.71% (inactive).

As to `CCOc1ccc(C2c3c(ncn(-c4ccccc4)c3=N)Oc3ccc4ccccc4c32)cc1OCC` (stereo not given), the max response was -23.4% (inactive).

On to `COc1ccc(C2c3c(ncn(CCc4ccccc4)c3=N)Oc3ccc4ccccc4c32)cc1OC` (stereo not given), for which the max response was 7.55% (inactive).

For the molecule `O=C1OC(c2ccccc2)(c2ccccc2)N2CCN(C(=O)NCc3ccc(F)cc3)CC12` (stereo not given), the max response was 22.2% (inactive) and 17.7% (inactive).

With `COc1ccc(C2c3c(N)nc(CCCc4ccccc4)nc3Oc3ccc4ccccc4c32)cc1OC` (stereo not given), the max response is -15.9% (inactive).

For the molecule `Cc1c(P(=S)(c2ccccc2)c2ccccc2)c2ccccc2n1CCc1ccccc1`, the max response is -38.1% (inactive).

As for `Cc1c(P(=S)(c2ccccc2)c2ccccc2)c2ccccc2n1CCCc1ccccc1`, the max response was 8.85% (inactive).

As to `COc1ccc(C2c3c(ncn(CCCc4ccccc4)c3=N)Oc3ccc4ccccc4c32)cc1OC` (stereo not given), the max response is 11.1% (inactive).

Turning to `N#CC1=C(NC=NCc2ccccc2)Oc2ccc3ccccc3c2C1c1ccccc1` (stereo not given), the max response was -19% (inactive).

As for `O=C(Nc1ncnc2c1C(c1ccccc1)c1c(ccc3ccccc13)O2)c1ccccc1` (stereo not given), the max response was 8.3% (inactive).

As to `COc1ccc(C2c3c(nc(Cc4ccccc4)[nH]c3=O)Oc3ccc4ccccc4c32)cc1OC` (stereo not given), the max response is 14.7% (inactive).

For `COc1cccc(C2c3c(ncn(-c4cccc(C#N)c4)c3=N)Oc3ccc4ccccc4c32)c1` (stereo not given), the max response was -10.9% (inactive).

Consider `COc1ccc(C2c3c(nc(CCCc4ccccc4)[nH]c3=O)Oc3ccc4ccccc4c32)cc1OC` (stereo not given), for which the max response is 12% (inactive).

As for `N=c1c2c(ccn1CCCCc1ccccc1)Oc1ccc3ccccc3c1C2c1ccccc1` (stereo not given), the max response was 19.5% (inactive).
